Activity calls are given as the source filed them. Unless noted, no rule for the calls is given here.
Key:
[1] = compound effects on lung adenocarcinoma cell viability – A549, calcein-AM fluorescence, 48 h, basal, profiling panel (AID 1162); details: higher = more signal; also: test concentration not given here
[2] = compound effects on differentiated 3T3-L1 adipocyte viability – cell-based, 3T3-L1 adipocytes, calcein-AM fluorescence, 48 h, basal, profiling panel (AID 1163); details: 3T3-L1 adipocytes viability, higher = more signal; also: test concentration not given here
[3] = compound effects on hepatocellular carcinoma cell viability – HepG2, calcein-AM fluorescence, 48 h, basal, profiling panel (AID 1164); details: higher = more signal; also: test concentration not given here
[4] = compound effects on multiple myeloma cell viability – MM1S, calcein-AM fluorescence, 48 h, basal, profiling panel (AID 1165); details: higher = more signal;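 also: viability of MM1S multiple myeloma cells under basal unstimulated conditions; test concentration not given here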
[5] = calcein-AM signal in unstimulated myeloma cells – cell-based, calcein-AM fluorescence, 48 h, PK04 Diversity Set, profiling panel (AID 1166); details: RPMI8226 myeloma viability, higher = more signal;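 also: cells grown under basal conditions without added stimulus; test concentration not given here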
[6] = JC-1 mitochondrial signal, unstimulated HepG2 cells – cell-based, JC-1 fluorescence, 24 h, 100 nL compound, profiling panel (AID 1167); details: HepG2 mitochondrial potential, higher = more signal; also: test concentration not given here
[7] = JC-1 mitochondrial signal, unstimulated adipocytes – cell-based, JC-1 fluorescence, 3T3-L1 adipocytes, 24 h, 100 nL compound, profiling panel (AID 1168); details: JC-1 mitochondrial fluorescence, higher = more signal, called active from +8 up or from −8 down; also: test concentration not given here
[8] = JC-1 mitochondrial signal, unstimulated myeloma cells – cell-based, JC-1 fluorescence, RPMI8226, 24 h, 100 nL compound, profiling panel (AID 1169); details: JC-1 mitochondrial potential fluorescence, higher = more signal; also: test concentration not given here
[9] = JC-1 mitochondrial signal, unstimulated MM1S myeloma – cell-based, JC-1 fluorescence, 24 h, 100 nL compound, profiling panel (AID 1170); details: MM1S mitochondrial potential, higher = more signal; also: test concentration not given here
[10] = resazurin metabolic signal in A549 cells – cell-based, resazurin fluorescence, 24 h, PK04 Diversity Set, profiling panel (AID 1171); details: A549 viability, higher = more signal, called active from +8 up or from −8 down; also: test concentration not given here
[11] = resazurin metabolic signal in HepG2 cells – cell-based, resazurin fluorescence, 24 h, PK04 Diversity Set, profiling panel (AID 1172); details: HepG2 viability, higher = more signal; also: test concentration not given here
[12] = budding yeast growth changes without added modifier – OD600, strain BY4716, 24 h, basal condition, primary screen (AID 1173); details: S. cerevisiae BY4716 growth, OD600, 24 h; higher = more signal, called active from +8 up or from −8 down
[13] = viability profiling in MM1S myeloma cells – cell-based, resazurin fluorescence, basal, 24 h, PK04 Diversity Set, profiling panel (AID 1174); details: higher = more signal, called active from +8 up or from −8 down; also: test concentration not given here
[14] = target: Dihydroorotate dehydrogenase (quinone), mitochondrial (Plasmodium falciparum (isolate 3D7)) (UniProt Q08210); assay: inhibition of P. falciparum DHODH – biochemical, C-terminal His tag, absorbance 600 nm, primary screen (AID 1175); details: PfDHODH enzyme, DCIP absorbance 600 nm; higher = more signal, called active from +8 up or from −8 down;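 also: recombinant parasite enzyme with a five histidine tag at its C terminus; test concentration not given here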
Sequence of Dihydroorotate dehydrogenase (quinone), mitochondrial (Plasmodium falciparum (isolate 3D7)) (Q08210 whole entry, looked up): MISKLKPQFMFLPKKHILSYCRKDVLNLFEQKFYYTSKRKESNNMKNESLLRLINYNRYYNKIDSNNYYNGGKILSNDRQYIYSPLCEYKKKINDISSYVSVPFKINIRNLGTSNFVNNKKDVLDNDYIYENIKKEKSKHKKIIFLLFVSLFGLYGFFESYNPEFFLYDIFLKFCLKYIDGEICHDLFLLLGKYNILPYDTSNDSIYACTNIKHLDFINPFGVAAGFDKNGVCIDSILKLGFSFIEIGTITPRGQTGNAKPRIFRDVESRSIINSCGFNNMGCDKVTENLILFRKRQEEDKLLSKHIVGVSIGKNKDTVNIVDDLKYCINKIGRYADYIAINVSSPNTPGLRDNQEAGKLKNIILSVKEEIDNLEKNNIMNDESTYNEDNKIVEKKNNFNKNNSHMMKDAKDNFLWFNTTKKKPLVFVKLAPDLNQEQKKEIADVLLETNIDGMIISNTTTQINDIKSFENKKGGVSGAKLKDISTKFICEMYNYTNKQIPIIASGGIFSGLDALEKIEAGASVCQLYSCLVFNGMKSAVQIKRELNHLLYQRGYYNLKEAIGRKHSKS

[15] = inhibition of PAO1 biofilm formation – strain PAO1, LB-PBS medium, absorbance 600 nm, primary screen (AID 1176); also: test concentration not given here; details: P. aeruginosa PAO1 growth/biofilm, A600, 12 h; higher = more signal
[16] = growth modulation of vineyard yeast isolate – strain RM11-1a, OD600, basal, 24 h, primary screen (AID 1177);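 also: cultures grown under basal conditions with no added stressor; test concentration not given here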; details: S. cerevisiae RM11-1a growth, OD600, 24 h; higher = more signal, called active from +8 up or from −8 down
[17] = growth of efflux-deficient E. coli DRC39 – strain DRC39, OD650, 24 h, E. coli filamentation inducers, primary screen (AID 1178);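 also: growth measured as culture turbidity by optical density at 650 nm; test concentration not given here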; details: E. coli DRC39 acrAB, higher = more signal, called active from +8 up or from −8 down
[18] = growth of efflux-deficient E. coli DRC39 – strain DRC39, OD650, 48 h, E. coli filamentation inducers, primary screen (AID 1179);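 also: screen aims at cell division blockers that make cells filament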; details: E. coli DRC39 delta-acrAB growth, higher = more signal, called active from +8 up or from −8 down
[19] = viability profiling in RPMI8226 myeloma cells – cell-based, resazurin fluorescence, basal, 24 h, PK04 Diversity Set, profiling panel (AID 1180); details: higher = more signal;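 also: RPMI8826 multiple myeloma cell line at 5000 cells per well; test concentration not given here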
[20] = target: E3 ubiquitin-protein ligase XIAP (Homo sapiens) (UniProt P98170); assay: small molecules binding XIAP protein – biophysical, small-molecule microarray, fluorescence 635 nm, primary screen (AID 1181); details: higher = more signal;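 also: score merges 667 nm emission and signal to noise over triplicate slides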
Sequence of E3 ubiquitin-protein ligase XIAP (Homo sapiens) (P98170 whole entry, looked up): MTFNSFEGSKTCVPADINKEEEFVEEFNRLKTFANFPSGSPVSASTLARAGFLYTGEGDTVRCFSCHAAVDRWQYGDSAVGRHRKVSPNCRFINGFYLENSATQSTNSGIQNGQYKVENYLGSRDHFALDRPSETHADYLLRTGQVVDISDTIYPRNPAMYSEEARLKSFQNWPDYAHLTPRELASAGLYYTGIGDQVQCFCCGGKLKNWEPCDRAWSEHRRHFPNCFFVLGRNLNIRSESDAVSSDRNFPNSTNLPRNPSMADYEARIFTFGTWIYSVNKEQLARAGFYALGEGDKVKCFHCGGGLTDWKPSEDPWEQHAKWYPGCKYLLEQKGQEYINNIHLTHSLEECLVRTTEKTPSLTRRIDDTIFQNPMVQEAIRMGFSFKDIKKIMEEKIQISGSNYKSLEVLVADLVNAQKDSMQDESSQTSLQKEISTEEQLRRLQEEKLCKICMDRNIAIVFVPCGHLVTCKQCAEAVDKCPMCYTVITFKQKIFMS

[N-]=[N+]=Nc1ccccc1C[C@]1(C(=O)N2CCOCC2)N=C(c2ccc(OCCCO)cc2)O[C@H]1c1ccccc1N=[N+]=[N-]
z-score [1]: 0.961
z-score [2]: 0.744
z-score [3]: -0.621
z-score [4]: -1.77
z-score [5]: -2.98
z-score [6]: 1.81
z-score [7]: -0.0199 (inactive)
z-score [8]: -1.01
z-score [9]: -2.03
z-score [10]: -2.16 (inactive)
z-score [11]: -1.37
z-score [12]: -2.51 (inactive)
z-score [13]: -3.41 (inactive)
composite z-score [14]: -0.481 (inactive)
z-score [15]: -0.444 (inactive)
z-score [16]: 0.275 (inactive)
z-score [17]: 1.16 (inactive)
z-score [18]: 2.48 (inactive)
z-score [19]: -2.65
composite z-score [20]: 0.446

N#Cc1ccc(NN2C(C(O)C3CC=CCC3)C=CC3C(=O)N(c4ccccc4)C(=O)C32)cc1 (stereo not given)
z-score [1]: -0.726
z-score [2]: -0.613
z-score [3]: 0.921
z-score [4]: -0.318
z-score [5]: -0.265
z-score [6]: -0.795
z-score [7]: -1.14 (inactive)
z-score [8]: 0.418
z-score [9]: -0.508
z-score [10]: -0.997 (inactive)
z-score [11]: -1.3
z-score [12]: 0.0837 (inactive)
z-score [13]: -0.609 (inactive)
composite z-score [14]: 0.0758 (inactive)
z-score [15]: 1.36 (inactive)
z-score [16]: 0.601 (inactive)
z-score [17]: 0.0108 (inactive)
z-score [18]: 0.123 (inactive)
z-score [19]: -0.382
composite z-score [20]: -0.0848

O=C1C2C=CC(C(O)c3ccc([N+](=O)[O-])cc3)N(Nc3ccccc3F)C2C(=O)N1c1ccccc1 (stereo not given)
z-score [1]: -0.353
z-score [2]: -0.923
z-score [3]: -1.16
z-score [4]: 0.375
z-score [5]: -0.958
z-score [6]: -1.5
z-score [7]: -2.27 (inactive)
z-score [8]: -0.268
z-score [9]: -0.127
z-score [10]: -0.364 (inactive)
z-score [11]: -0.54
z-score [12]: -1.45 (inactive)
z-score [13]: -0.348 (inactive)
composite z-score [14]: 0.15 (inactive)
z-score [15]: 1.19 (inactive)
z-score [16]: 0.646 (inactive)
z-score [17]: -0.892 (inactive)
z-score [18]: -0.591 (inactive)
z-score [19]: -0.608
composite z-score [20]: 0.0049

C=CCC(OC(C)=O)[C@@H]1[C@@H](N(Cc2ccc(-c3cccc(C(F)(F)F)c3)o2)C(=O)c2ccc(-c3ccccc3)cc2)c2cc(OCCCO)ccc2N1C(=O)c1ccc2ccccc2c1 (stereo not given in full)
z-score [1]: 0.965
z-score [2]: 1.28
z-score [3]: 0.612
z-score [4]: 0.0723
z-score [5]: -0.164
z-score [6]: 2.76
z-score [7]: -0.081 (inactive)
z-score [8]: 0.677
z-score [9]: 0.681
z-score [10]: 0.919 (inactive)
z-score [11]: 0.393
z-score [12]: 0.488 (inactive)
z-score [13]: 0.314 (inactive)
composite z-score [14]: -0.0636 (inactive)
z-score [15]: -0.452 (inactive)
z-score [16]: 1.27 (inactive)
z-score [17]: 0.391 (inactive)
z-score [18]: 0.412 (inactive)
z-score [19]: 0.881
composite z-score [20]: -0.0889

CN(C)CCCC[C@@H]1NC(=O)[C@@H]2C[C@H](C(=O)NCCCCCCNC(=O)CS)[C@H](c3ccc(O)cc3)N2C1=O
z-score [1]: -0.121
z-score [2]: -0.145
z-score [3]: 0.548
z-score [4]: -0.0172
z-score [5]: 0.381
z-score [6]: -0.175
z-score [7]: 0.207 (inactive)
z-score [8]: -0.223
z-score [9]: -0.136
z-score [10]: 0.579 (inactive)
z-score [11]: 0.155
z-score [12]: -0.17 (inactive)
z-score [13]: -0.353 (inactive)
composite z-score [14]: -0.173 (inactive)
z-score [15]: 0.767 (inactive)
z-score [16]: -0.264 (inactive)
z-score [17]: -0.19 (inactive)
z-score [18]: -0.551 (inactive)
z-score [19]: 0.0875
composite z-score [20]: 0.0013

NC(=O)N1C(=O)C2C(C1=O)C1C=C(CCCO)C2C(c2ccc(CN3CCCC3)cc2)N1Cc1cc2c(cc1Br)OCO2 (stereo not given)
z-score [1]: -1.05
z-score [2]: 0.201
z-score [3]: -0.623
z-score [4]: -0.0321
z-score [5]: 0.124
z-score [6]: -0.595
z-score [7]: -0.472 (inactive)
z-score [8]: 0.159
z-score [9]: 0.322
z-score [10]: -0.855 (inactive)
z-score [11]: -0.766
z-score [12]: -0.222 (inactive)
z-score [13]: -1.29 (inactive)
composite z-score [14]: 0.0032 (inactive)
z-score [15]: 0.792 (inactive)
z-score [16]: -0.572 (inactive)
z-score [17]: -0.672 (inactive)
z-score [18]: -0.299 (inactive)
z-score [19]: -1.5
composite z-score [20]: 0.0251

COc1ccc(CCNC(=O)[C@@H]2c3ccccc3C(=O)N(Cc3ccccc3OC)[C@H]2c2ccc(CO)cc2)cc1
z-score [1]: 0.41
z-score [2]: -0.219
z-score [3]: -0.147
z-score [4]: -0.147
z-score [5]: 0.245
z-score [6]: 1.22
z-score [7]: -0.822 (inactive)
z-score [8]: -0.167
z-score [9]: -0.42
z-score [10]: 1.58 (inactive)
z-score [11]: 0.851
z-score [12]: 0.528 (inactive)
z-score [13]: -0.0684 (inactive)
composite z-score [14]: 1.14 (inactive)
z-score [15]: 0.264 (inactive)
z-score [16]: -0.341 (inactive)
z-score [17]: 0.483 (inactive)
z-score [18]: 0.258 (inactive)
z-score [19]: -0.205
composite z-score [20]: -0.309

COC(=O)[C@@]1(Cc2ccc(OC)cc2)[C@H]2c3cc(C(=O)N4CCCC4)n(Cc4ccc(C(F)(F)F)nc4)c3C[C@H]2CN1C(=O)c1ccccc1
z-score [1]: -1.3
z-score [2]: 0.202
z-score [3]: 0.0749
z-score [4]: -1.03
z-score [5]: -1.33
z-score [6]: 0.952
z-score [7]: -1.59 (inactive)
z-score [8]: -0.779
z-score [9]: -1.69
z-score [10]: -0.266 (inactive)
z-score [11]: -0.35
z-score [12]: 1.37 (inactive)
z-score [13]: -1.07 (inactive)
composite z-score [14]: -0.77 (inactive)
z-score [15]: 1.08 (inactive)
z-score [16]: -0.809 (inactive)
z-score [17]: -0.886 (inactive)
z-score [18]: -0.71 (inactive)
z-score [19]: -2.32
composite z-score [20]: -0.02

CC(C)=CCCC=C(C)C(O)C1C=CC2C(=O)N(c3ccccc3)C(=O)C2N1Nc1ccc(C#N)cc1 (stereo not given)
z-score [1]: 1.46
z-score [2]: 0.464
z-score [3]: 1.47
z-score [4]: -1.65
z-score [5]: -1.92
z-score [6]: -0.428
z-score [7]: -0.926 (inactive)
z-score [8]: -0.483
z-score [9]: -1.29
z-score [10]: -1.18 (inactive)
z-score [11]: -1.53
z-score [12]: -0.101 (inactive)
z-score [13]: -1.79 (inactive)
composite z-score [14]: -1.49 (inactive)
z-score [15]: 1.36 (inactive)
z-score [16]: -1.63 (inactive)
z-score [17]: -0.0959 (inactive)
z-score [18]: 0.65 (inactive)
z-score [19]: -2.19
composite z-score [20]: 0.146

— PubChem BioAssay
